S1P2 ag: S1P2 (human) receptor agonism | actives 0.46% (n = 97,000) | activation, % at 4.5 µM | AID 729 | S1P2-expressing cell line, agonist reporter read-out; in the data active means activation above about 16%;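 further: 0% = vehicle low control and 100% = maximal reference agonist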
PTPN22 act: increases human PTPN22 phosphatase activity; recombinant LYP, DiFMUP fluorescence; 0 = plate median, 100 = signal doubled; activation, % at 2 µM; actives 0.11% (n = 96,000); AID 697;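 active means activation at 2 µM above a set limit, the mean plus 5 SD, cut at about 37% in these data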
S1P2 blocker: S1P2 (human) receptor antagonism | inhibition, % at 5 µM | cell-based S1P2 antagonist assay, inhibition at 5 uM | actives 0.21% (n = 97,000) | O95136; in the data active means inhibition above about 45%;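 further: CRE beta-lactamase reporter cells expressing human S1P2 stimulated with S1P; 0% = agonist at EC80 alone and 100% = agonist plus reference antagonist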
GALR2 agonist: activates the human galanin receptor 2. GALR2-expressing cells, agonist activation read-out. AID 803. O43603. actives 0.48% (n = 140,000). activation, % (concentration not given with the values); in the data active means activation above about 5%, passing the limit was not always enough;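 further: 0% = vehicle buffer wells and 100% = reference agonist at full effect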
Target sequence (O43603 whole entry, looked up): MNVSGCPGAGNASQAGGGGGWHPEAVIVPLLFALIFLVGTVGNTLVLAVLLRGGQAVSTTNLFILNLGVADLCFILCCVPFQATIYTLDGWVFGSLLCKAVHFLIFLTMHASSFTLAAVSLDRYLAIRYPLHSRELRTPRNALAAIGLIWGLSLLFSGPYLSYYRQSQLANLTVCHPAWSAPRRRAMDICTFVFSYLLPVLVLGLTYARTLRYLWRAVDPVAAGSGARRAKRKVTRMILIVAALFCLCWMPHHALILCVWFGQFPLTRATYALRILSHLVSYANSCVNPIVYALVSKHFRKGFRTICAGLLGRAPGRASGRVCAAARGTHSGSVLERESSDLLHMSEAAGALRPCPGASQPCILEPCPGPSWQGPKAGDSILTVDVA
LYP inh 2: blocks human PTPN22 phosphatase activity | Q9Y2R2 | recombinant LYP catalytic domain, DiFMUP fluorescence | inhibition, % at 2 µM | actives 0.21% (n = 96,000) | AID 640;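 active means inhibition at 2 µM at or above a set limit, the screen mean plus 3 SD, cut at about 24% in these data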;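 further: 0% = DMSO with enzyme and 100% = enzyme fully blocked by orthovanadate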
GALR2 blocker: antagonists of human galanin receptor 2 (GALR2); GALR2-expressing cells, antagonist mode; actives 0.39% (n = 140,000); inhibition, % at 4 µM; O43603; in the data active means inhibition above about 27%;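 further: cells stimulated with galanin 1-16 at roughly its EC80; 0% = agonist challenge control and 100% = basal control without agonist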
GALR2 agon conf: GALR2 (human) agonism confirmed. actives 10% (n = 460). shares compounds with GALR2 agonist. AID 864. GALR2-expressing cells, agonist activation. activation, % at 5.6 µM; in the data active means activation above about 8.4%;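 further: 0% = buffer-only vehicle wells and 100% = full reference agonist response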
BLA activ ctr: counter-screen for GALR2 agonists: beta-lactamase reporter activators; shares compounds with GALR2 agonist; CHO NFAT-bla reporter, beta-lactamase FRET activation; activation, % at 5.6 µM; actives 10% (n = 460); AID 865;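 active means activation above the screen-wide mean activation plus 3 SD, cut at about 8% in these data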;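 further: 0% = DMSO with PBS wells and 100% = thapsigargin positive control wells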
An asterisk follows results filed as active; · = not tested or not shown. This is a sample that favours compounds with a hit; in the whole collection about 1.4% have one here.

SMILES	S1P2 ag	PTPN22 act	S1P2 blocker	GALR2 agonist	LYP inh 2	GALR2 blocker	GALR2 agon conf	BLA activ ctr
COc1ccc(C(=O)N2CCC(O)(c3ccc(F)cc3)CC2)cc1OC	-5	3	-30	98*	-5	-6	0	-3
COc1ccc(NC(=O)CCC(=O)Nc2nnc(C(F)(F)F)s2)c(OC)c1	-7	9	12	-1	-8	7	·	·
CCn1cc(/C=N\NC(=O)C2(C)CC2(Cl)Cl)c(C)n1 (configuration not stated)	·	·	·	-1	·	1	·	·
O=C(CSc1n[nH]c(-c2ccco2)n1)Nc1sc2c(c1C(=O)Nc1ccccc1)CCCC2	-3	-2	-15	-1	4	-3	·	·
CC(NC(=O)COc1ccc(-c2nnco2)cc1)c1ccc(Cl)cc1Cl (configuration not stated)	·	·	·	0	·	2	·	·
Cc1cc(/C=N/n2cnnc2)c(C)n1-c1ccc(Cl)cc1	·	·	·	0	·	-11	·	·
CCCCNC(=O)c1ccc(Cn2c(=S)[nH]c3c([nH]c4ccc(OC)cc43)c2=O)cc1	·	·	·	10*	·	5	3	0
COc1ccc(/C(C)=N/NC(=O)c2ccc(N(C)C)cc2)cc1	-6	4	2	-3	-1	-3	·	·
COc1cc(NC(=O)c2ccc(Cl)cc2Cl)ccc1-c1cc2ccccc2oc1=O	4	-13	23	13*	16	-14	6	2
COc1ccccc1CNC(=O)/C=C/c1cc2c(cc1Br)OCO2	-6	8	-1	-2	-4	-2	·	·
Nc1c(C(=O)NCc2ccco2)c2nc3ccccc3nc2n1CCc1ccc(F)cc1	13	-5	-34	24*	5	-13	10*	18*
N=c1oc2ccccc2cc1-c1nc(-c2ccccc2)cs1	·	·	·	20*	·	1	3	5
CC(=O)NNC(=O)CCC(=O)Nc1ccccc1	-5	-4	-17	17*	6	-1	-1	-2
CCOC(=O)/C(=N\Nc1ccc(Cl)cc1)c1csc(Nc2ccccc2)n1	0	-1	-20	-1	-1	-4	·	·
CCc1ccc2nc(N3C(=O)c4oc5ccccc5c(=O)c4C3c3ccc(OC)c(OC)c3)sc2c1 (configuration not stated)	·	·	·	0	·	3	·	·
CCN(CC)c1ccc2cc(S(=O)(=O)c3ccc(Cl)cc3)c(=O)oc2c1	·	·	·	43*	·	-15	16*	29*
COc1cc(CNCCc2ccc(S(N)(=O)=O)cc2)ccc1OCC(=O)N1CCCCC1	·	·	·	0	·	8	·	·
CC1(C)CC(=O)C(C(C2=C(O)CC(C)(C)CC2=O)c2ccc(Br)s2)C(=O)C1 (configuration not stated)	·	·	·	0	·	-5	·	·
CCOc1ccc(-c2nnc(NC3=NCCCCC3)o2)cc1	-5	-8	-6	17*	9	0	-1	-2
CCCNC(=S)N1CCC(c2nc3cc(C)c(C)cc3[nH]2)CC1	-6	2	12	32*	2	-10	-1	-2
CCCN(C(=S)Nc1ccccc1)C1CCS(=O)(=O)C1 (configuration not stated)	-3	-2	14	-1	7	-3	·	·
O=C1Nc2ccccc2C12OCC(COc1ccc(Cl)cc1)O2 (configuration not stated)	0	1	-28	-2	-5	-6	·	·
COc1ccc(OC)c(NC(=O)C2CCCN(S(=O)(=O)c3cccc4nsnc34)C2)c1 (configuration not stated)	-5	4	9	-2	-5	9	·	·
CC1(C)CC(=O)C=C(Nc2ccc(S(N)(=O)=O)cc2)C1	-11	-10	-13	41*	12	7	-1	-2
c1ccc(-c2nc(N3CCCCC3)nc3ccccc23)cc1	3	-5	-19	1	1	-2	·	·
Cn1c(=O)oc2cc(S(=O)(=O)N3CCCC(C(=O)Nc4ccccn4)C3)ccc21 (configuration not stated)	-5	-11	-2	17*	8	7	0	-2
COc1ccc(CNC(=O)CSc2nc3c(c(=O)n(C)c(=O)n3C)n2C)cc1	-2	0	-8	0	0	2	·	·

Bioassay records from PubChem BioAssay.
